# Bioassay records as filed in PubChem.
# Most compounds without a hit are left out; they make up all but 8% or so of the library.
# Lassa entry inh: Lassa virus entry inhibition; Lassa virus pseudotype entry inhibition, cell reporter; Potency, µM (doses to about 37.9 µM), for inactives: at the highest dose activity change, negative = inhibition, hits mostly inhibitors; 1.2% of 300,000 active; calls by dose curve; tested in HEK293 cells; further: potency means the concentration at half of the fitted maximal effect; on the % scale 0 is the no-effect control and ±100 the full control effect; nearly all actives have a fitted effect of over 50% in size
# FMDV antiviral: blocks foot and mouth disease virus. FMDV antiviral cell-based qHTS. Potency, µM (series often up to 57.9 µM), for inactives: at the top dose activity change, negative = inhibition, actives largely listed as inhibitors. 1.2% of 410,000 active; calls by dose curve; tested in HEK293T cells; further: read-out not given here; potency means the concentration at half of the fitted maximal effect; on the % scale 0 is the no-effect control and ±100 the full control effect; nearly all actives have a fitted effect of over 45% in size
# Marburg entry inh: inhibitors of Marburg virus binding or cell entry; Marburg virus pseudotyped entry inhibition, cell reporter; Potency, µM (top dose mostly 37.8 µM), without a hit: top-dose activity change, negative = inhibition, most hits filed as inhibitors; 1.8% of 300,000 active; AID 540276; calls by dose curve; tested in HEK293 cells; further: potency means the concentration at half of the fitted maximal effect; on the % scale 0 is the no-effect control and ±100 the full control effect
# HCMV inh: blocks human cytomegalovirus replication; activity change, negative = inhibition, % at 57.5 µM; 4.5% of 410,000 active; HFF cells, HCMV-luciferase reporter, 72 h; hits give low values; in the data active means activity change below about -60%; inconclusive means no clear call, values can overlap the other calls; inactive means above about -39%; further: on the % scale 0 is the no-effect control and ±100 the full control effect
#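 Two compound doses tested in HFFs infected with HCMV-luciferase, MOI 1 PFU/cell, 72 h at 37C. Lysate luminescence read with OneGlo; data normalized against buffer-only and 10uM Salinomycin inhibitor controls.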
# HCV inhibitor: blocks hepatitis C virus. 3.4% of 340,000 active. Potency, µM (top dose mostly 41.8 µM), inactives show at the top dose activity change, negative = inhibition, most hits filed as inhibitors. Huh7.5.1 HCVcc-Cre infection, luciferase reporter, 44 h; active means well fitted inhibition curve with a large enough effect; inconclusive means small, poorly fitted or top-dose-only effect, or another doubt; inactive means no such curve, though single readings can be large or run the other way; further: potency means the concentration at half of the fitted maximal effect; on the % scale 0 is the no-effect control and ±100 the full control effect
#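 A cell-based infection assay in which seeded cells (1,000 per well) receive test compound after 4 h, are inoculated with HCVcc-Cre at approximately 0.5 moi, and are incubated 44 h before luminescence detection.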
# SARS PLP yeast: inhibitors of SARS-CoV papain-like protease in yeast; Potency, µM (series often up to 32.9 µM), without a hit: top-dose activity, positive = growth rescue, usual class: activators; 0.19% of 330,000 active; S. cerevisiae expressing SARS-CoV PLpro, growth rescue; AID 485353; calls by dose curve; further: potency means the concentration at half of the fitted maximal effect; 0% is about no effect; nearly all actives have a fitted effect of over 55% in size
# Active calls of the source: *; u = inconclusive; x = not tested or not shown; [ ] = remark or other dose.
SMILES,Lassa entry inh,FMDV antiviral,Marburg entry inh,HCMV inh,HCV inhibitor,SARS PLP yeast
Cc1cc(C(=O)NCC2CCC3(CCN(Cc4cccc(F)c4F)CC3)O2)n(C)n1 (stereo unspecified),x,-29%,x,x,x,x
OCc1ccccc1O[C@@H]1O[C@H](CO)[C@@H](O)[C@H](O)[C@H]1O,x,-19%,x,x,17%,-10%
CCOc1ccccc1NC(=O)Cn1c(=O)n(-c2ccc(C)c(C)c2)c(=O)c2oc3ccccc3c21,u,-11%,x,-22,x,x
CCc1c(C)nc2ncnn2c1N1CCCC(C(=O)NCCc2ccccc2)C1 (stereo unspecified),2%,-6%,-23%,-23,-26%,1%
Cc1cccc(NC2=NC(C)(C)N=C(N)N2)c1,u,-19%,u,-98*,u,1%
C/C(=N\NC(=O)c1ccccc1)c1ccccc1F,15%[46.1 µM],32%,u,7,12%,2%
O=C(Nc1ccccc1N1CCOCC1)c1cccc([N+](=O)[O-])c1,0%,-13%,6%,0,11%,-4%
Cc1ccccc1CNc1ccc(C(CC(N)=O)NC(=O)c2ccccc2)cc1[N+](=O)[O-] (stereo unspecified),x,-13%,x,u,11µM*,4%
COc1ccc(CSC2=CS(=O)(=O)c3ccccc3N2)cc1,-11%,4%,u,-62*,-13%,0%
CCOC(=O)Cn1c(=O)oc2cc(S(=O)(=O)Nc3ccc(N(CC)CC)cc3C)ccc21,x,-7%,-1%,-77*,-7%,-4%
O=C(CCCN1CCC(O)(c2ccc(Br)cc2)CC1)c1ccc(F)cc1,x,-19%,x,39,u,x
C=CCOC(=O)C1=C(C)OC(N)=C(C#N)[C@@]12C(=O)N(CN1CCOCC1)c1ccccc12,x,x,16%[46.1 µM],x,x,x
O=C(N[C@@H]1c2ccccc2C2(CCN(C(=O)c3cc4ccccc4oc3=O)CC2)[C@H]1O)c1cccnc1,x,-4%,x,x,x,x
Cc1ccc2nc3c(cc(C(=O)NCc4ccccc4)c(=N)n3CCCn3ccnc3)c(=O)n2c1,x,14%,x,-39,-9%,x
Cc1cccc(C(=O)Nc2sc3c(c2C(=O)O)CCCC3)c1,u,-10%,2µM*,-6,u,-3%
O=C(CCCN1CCC(O)(c2cccc(C(F)(F)F)c2)CC1)c1ccc(F)cc1,u,-20%,11µM*,66,u,x
CC(=O)OC1(C)CC(C)C(=O)C(C(O)CC2CC(=O)NC(=O)C2)C1 (stereo unspecified),x,u,x,-105*,0.5µM*,x
CCc1ccc2nc(Nc3nc(COC)cc(=O)[nH]3)nc(C)c2c1,-25%,-14%,-18%,-27,u,-3%
O=C(COC(=O)CNC(=O)c1ccc([N+](=O)[O-])o1)Nc1ncc(C(F)(F)F)cc1Cl,x,-5%,x,-13,2.8µM*,-4%
c1cncc(-c2cc(-n3ccnc3)ncn2)c1,x,-10%,x,x,x,x
CCN1C(=NCC(C)C)NC(c2cccc(F)c2)C(C(=O)OC)=C1C (stereo unspecified),x,x,-5%[14.2 µM],x,x,x
Cc1nnsc1C(=O)N1CCCC(N2CCN(c3cccc(C(F)(F)F)c3)CC2)C1 (stereo unspecified),x,-5%,x,-61*,-14%,-2%
COc1ccc(-c2nc3ccccc3c(=O)[nH]2)cc1,u,17%,13µM*,40,4%,-1%
c1ccc2c(c1)NC1(CCCC1)n1c-2nc2ccccc21,-2%,x,u,-28,11µM*,-11%
Cc1ccc(C)c(S(=O)(=O)N2CCN(c3nc(-c4cccnc4)nc4ccccc34)CC2)c1,x,u,x,20,11µM*,6%
SMILES,Lassa entry inh,FMDV antiviral,Marburg entry inh,HCMV inh,HCV inhibitor,SARS PLP yeast
CCn1c(CC(=O)Nc2ccc(Cl)c(Cl)c2)nnc1SCc1ccc(C)cc1,1%,-17%,4%,-24,-10%,6%
COc1ccc(OC)c(S(=O)(=O)N2CCC(C(=O)Nc3ccc(C)c(C)c3)CC2)c1,-24%,25µM*,u,-30,u,0%
O=C1/C(=C\c2ccccc2)C[C@@]2(O)[C@H]3Cc4ccc(O)c5c4[C@@]2(CCN3CC2CC2)[C@@H]1O5,x,22µM*,x,x,x,x
Cc1cc(NC(=O)CCC(=O)N(Cc2cccs2)C(C(=O)NC2CCCC2)c2cccnc2)no1 (stereo unspecified),6%,-9%,6%,-6,-10%,3%
Nc1nonc1-n1nnc(C(=O)N/N=C/c2ccc(OCc3ccccc3)cc2)c1CN1CCCCC1,x,1%,x,10,u,12%
CCOc1ccc(C(=O)Nc2cnn(Cc3ccc(Cl)c(Cl)c3)c2)cc1,u,u,u,-70*,13µM*,-3%
COc1ccc(S(=O)(=O)N(Cc2ccccc2)Cc2nc3ccccc3c(=O)[nH]2)cc1,u,-7%,-11%,-100*,u,2%
COc1cccc(-c2nc(CS(=O)(=O)CC(=O)Nc3ccccc3C)c(C)o2)c1,-4%[46.1 µM],-14%,u,0,u,-11%
COC(C/C=C/C(=O)[C@H](C)OCc1ccccc1)OC,x,35µM*,x,x,1%[8.37 µM],x
N#Cc1ccc(OCC(=O)N2CCN(S(=O)(=O)c3ccc(Cl)s3)CC2)cc1,x,u,x,-61*,u,0%
O=C(NC1CCCC1)C(c1cccs1)N(C(=O)c1ccco1)c1ccc2c(c1)OCCO2 (stereo unspecified),u,-2%,-19%,-62*,u,-2%
Cc1cc(Nc2ccc(C)c(Cl)c2)nc(N2CCOCC2)n1,u,-15%,u,79,u,-3%
CN1CCN(c2nc(-c3cccnc3)nc3ccccc23)CC1,u,6%,u,9,-24%,-1%
O=C(O)c1ccccc1CSc1nc2ccccc2n1Cc1ccccc1C(=O)O,u,-16%,13%[46.1 µM],-1,6%,6%
CCCCC(=O)Nc1ccc(C(N)=O)cc1,1%,20%,16%,39,29%,u
COc1cc(C(O)c2nc(-c3cccc(C(F)(F)F)c3)cs2)ccc1F (stereo unspecified),x,-11%,x,-18,x,x
CN(C)S(=O)(=O)c1ccc(C(=O)N2CCN=C2SCc2cccnc2)cc1,u,-20%,u,-15,4%,20µM*
O=C(Cn1cc([N+](=O)[O-])cn1)NC1CCCCCC1,13%,22%,-2%[46.1 µM],20,19%,2%
CC(=O)OC[C@]12CCC(C)=C[C@H]1O[C@@H]1[C@H](O)[C@@H](OC(C)=O)[C@@]2(C)[C@]12CO2,x,u,x,-77*,u,-10%
O=C(Nc1ccc([N+](=O)[O-])cc1)c1ccc(Cn2cc([N+](=O)[O-])cn2)cc1,x,u,x,-68*,u,1%
O=C(O)c1cc([N+](=O)[O-])c(Sc2nc3ccccc3[nH]2)c([N+](=O)[O-])c1,x,-7%,x,82,6%,1%
CCOc1ccc(C(=O)CCC(=O)NNC(=O)CCN2CCN(c3ccccc3)CC2)cc1,21%,-1%,4%,-4,5%,-1%
COc1ccc(NC(=O)COc2ccc(N(C)S(=O)(=O)c3ccc(Cl)cc3)cc2)cc1OC,u,10µM*,u,-88*,0.63µM*,-1%
